Holding throughout (assay): DAPPL (digital affinity profiling via proximity ligation, sequencing); 10 mM Tris-HCl pH 7.5, 50 mM NaCl, 1 mM DTT, 4% glycerol, room temperature, 30 min; GST-TFs on glutathione beads, 16-mer random dsDNA library, 0.1% formaldehyde crosslink after washing; high values mean tight binding
One assay concerns the target T1, FEV (Homo sapiens, UniProt Q99581 1-238).
T1 sequence: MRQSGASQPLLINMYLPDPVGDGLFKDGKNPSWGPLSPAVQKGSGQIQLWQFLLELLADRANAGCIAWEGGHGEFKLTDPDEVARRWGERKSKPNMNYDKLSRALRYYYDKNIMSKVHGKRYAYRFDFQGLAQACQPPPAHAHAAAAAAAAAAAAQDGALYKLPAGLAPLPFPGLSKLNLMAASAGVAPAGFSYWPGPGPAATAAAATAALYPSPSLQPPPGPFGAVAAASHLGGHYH
Conditions: protein: recombinant; tags: N-terminal GST; dsDNA, one strand shown. The gist of the method: (§1)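 Beads coated with glutathione captured GST-fused human transcription factors that had been expressed in yeast, and the factors were then given DNA barcodes and pooled with a tag-only sample. The pools were incubated with 200 nmole of a random double-stranded 16-mer DNA library in Tris/NaCl/DTT/glycerol buffer for 30 min at room temperature, washed, crosslinked with 0.1% formaldehyde and proximity-ligated with BsaI/T4 ligase at 37 °C for 1 h. PCR amplification and Illumina NextSeq500 sequencing came last. Binding signal is each hexamer's read frequency for a factor divided by its frequency for the tag-only sample.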

The next assay concerns the target ETV5 (Homo sapiens, UniProt P41161 1-510). The note with it: protein: recombinant; tags: N-terminal GST; dsDNA, one strand shown. A digest of the protocol: as §1
A further assay concerns the target HSF1 (Homo sapiens, UniProt Q00613 1-529). The note with it: protein: recombinant; tags: N-terminal GST; chain copies: 3; dsDNA, one strand shown. The gist of the method: as §1
The next assay deals with T2, SPIC (Homo sapiens, UniProt Q8N5J4 1-248).
T2 sequence: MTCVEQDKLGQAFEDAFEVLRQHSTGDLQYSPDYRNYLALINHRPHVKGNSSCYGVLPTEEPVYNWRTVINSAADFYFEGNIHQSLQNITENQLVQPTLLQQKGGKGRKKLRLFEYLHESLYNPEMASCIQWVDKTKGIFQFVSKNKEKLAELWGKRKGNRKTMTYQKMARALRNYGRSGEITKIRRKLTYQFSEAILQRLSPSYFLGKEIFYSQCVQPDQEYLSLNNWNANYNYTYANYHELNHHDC
The note with it: protein: recombinant; tags: N-terminal GST; dsDNA, one strand shown. A digest of the protocol: as §1

Another assay deals with ELF4 (Homo sapiens, UniProt Q99607 1-663). The note with it: protein: recombinant; tags: N-terminal GST; dsDNA, one strand shown. The gist of the method:
as §1

A further assay concerns the target T3, ELK4 (Homo sapiens, UniProt P28324-2 1-405).
T3 sequence: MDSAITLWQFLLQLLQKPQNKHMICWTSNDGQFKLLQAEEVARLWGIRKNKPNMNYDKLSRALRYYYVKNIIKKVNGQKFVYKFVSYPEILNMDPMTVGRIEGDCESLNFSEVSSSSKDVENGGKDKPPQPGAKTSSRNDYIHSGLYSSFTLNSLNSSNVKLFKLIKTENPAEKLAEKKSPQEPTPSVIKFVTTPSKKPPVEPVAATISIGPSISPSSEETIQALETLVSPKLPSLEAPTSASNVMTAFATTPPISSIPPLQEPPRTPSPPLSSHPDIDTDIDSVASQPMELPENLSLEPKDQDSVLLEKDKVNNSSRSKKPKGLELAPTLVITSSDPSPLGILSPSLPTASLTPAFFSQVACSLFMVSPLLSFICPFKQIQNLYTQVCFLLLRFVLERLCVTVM
The note with it: protein: recombinant; tags: N-terminal GST; dsDNA, one strand shown. The gist of the method:
as §1

Another assay has as its target T4, ETV2 (Homo sapiens, UniProt O00321 1-342).
T4 sequence: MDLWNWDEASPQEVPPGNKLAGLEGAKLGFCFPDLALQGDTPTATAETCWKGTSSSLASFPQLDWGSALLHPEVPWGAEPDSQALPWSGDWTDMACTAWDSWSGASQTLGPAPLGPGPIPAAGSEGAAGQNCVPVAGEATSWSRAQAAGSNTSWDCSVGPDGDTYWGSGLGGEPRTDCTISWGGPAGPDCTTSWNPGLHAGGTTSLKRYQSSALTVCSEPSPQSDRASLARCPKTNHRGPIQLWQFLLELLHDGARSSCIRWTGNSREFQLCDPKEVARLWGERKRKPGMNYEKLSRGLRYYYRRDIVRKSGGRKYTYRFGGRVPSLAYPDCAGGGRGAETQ
The note with it: protein: recombinant; tags: N-terminal GST; dsDNA, one strand shown. A digest of the protocol: as §1

A further assay deals with T5, ELF3 (Homo sapiens, UniProt P78545 1-371).
T5 sequence: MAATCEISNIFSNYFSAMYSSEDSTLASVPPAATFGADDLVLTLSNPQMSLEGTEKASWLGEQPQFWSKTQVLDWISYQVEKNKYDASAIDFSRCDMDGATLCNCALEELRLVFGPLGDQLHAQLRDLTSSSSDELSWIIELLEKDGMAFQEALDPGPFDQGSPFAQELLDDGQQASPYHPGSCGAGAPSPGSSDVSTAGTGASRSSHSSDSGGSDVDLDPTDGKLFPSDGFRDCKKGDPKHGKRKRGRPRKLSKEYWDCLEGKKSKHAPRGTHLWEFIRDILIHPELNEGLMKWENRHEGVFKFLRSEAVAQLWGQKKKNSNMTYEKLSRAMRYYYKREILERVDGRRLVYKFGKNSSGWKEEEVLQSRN
The note with it: protein: recombinant; tags: N-terminal GST; dsDNA, one strand shown. A digest of the protocol:
as §1

The next assay deals with CRX (Homo sapiens, UniProt O43186 1-299). Conditions: protein: recombinant; tags: N-terminal GST; dsDNA, one strand shown. A digest of the protocol: as §1
The next assay addresses ETV1 (Homo sapiens, UniProt P50549 1-477). Conditions: protein: recombinant; tags: N-terminal GST; dsDNA, one strand shown. The gist of the method:
as §1

Another assay concerns the target T6, ERF (Homo sapiens, UniProt P50548 1-548).
T6 sequence: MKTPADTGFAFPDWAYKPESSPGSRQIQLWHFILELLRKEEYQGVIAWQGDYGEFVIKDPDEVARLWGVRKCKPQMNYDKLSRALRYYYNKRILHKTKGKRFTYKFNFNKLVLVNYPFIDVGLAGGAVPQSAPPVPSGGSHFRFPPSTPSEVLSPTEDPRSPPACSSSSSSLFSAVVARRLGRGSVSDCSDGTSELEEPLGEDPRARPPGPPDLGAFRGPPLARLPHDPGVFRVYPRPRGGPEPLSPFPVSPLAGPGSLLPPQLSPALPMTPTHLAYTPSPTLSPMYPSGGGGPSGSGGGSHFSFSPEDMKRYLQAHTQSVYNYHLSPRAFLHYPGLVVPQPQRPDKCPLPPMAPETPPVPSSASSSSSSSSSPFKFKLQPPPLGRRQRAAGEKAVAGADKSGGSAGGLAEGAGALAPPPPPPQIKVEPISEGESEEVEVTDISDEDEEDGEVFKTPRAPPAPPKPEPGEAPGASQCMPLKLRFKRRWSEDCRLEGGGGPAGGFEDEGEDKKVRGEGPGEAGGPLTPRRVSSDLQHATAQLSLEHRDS
Conditions: protein: recombinant; tags: N-terminal GST; dsDNA, one strand shown. A digest of the protocol:
as §1

The target of a further assay is T7, ETV3L (Homo sapiens, UniProt Q6ZN32 1-361).
T7 sequence: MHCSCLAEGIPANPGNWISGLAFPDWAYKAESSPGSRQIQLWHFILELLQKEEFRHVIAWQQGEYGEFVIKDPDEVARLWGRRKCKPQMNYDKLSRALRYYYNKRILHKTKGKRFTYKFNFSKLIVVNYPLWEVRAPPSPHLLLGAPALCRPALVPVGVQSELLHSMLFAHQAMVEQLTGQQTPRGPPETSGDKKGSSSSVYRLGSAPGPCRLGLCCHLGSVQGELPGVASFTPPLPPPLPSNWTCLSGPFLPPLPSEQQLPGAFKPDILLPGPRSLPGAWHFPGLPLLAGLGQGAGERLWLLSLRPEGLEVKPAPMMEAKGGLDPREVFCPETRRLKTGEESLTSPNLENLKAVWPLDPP
The note with it: protein: recombinant; tags: N-terminal GST; dsDNA, one strand shown. The gist of the method: as §1

The target of a further assay is T8, ETS2 (Homo sapiens, UniProt P15036 1-469).
T8 sequence: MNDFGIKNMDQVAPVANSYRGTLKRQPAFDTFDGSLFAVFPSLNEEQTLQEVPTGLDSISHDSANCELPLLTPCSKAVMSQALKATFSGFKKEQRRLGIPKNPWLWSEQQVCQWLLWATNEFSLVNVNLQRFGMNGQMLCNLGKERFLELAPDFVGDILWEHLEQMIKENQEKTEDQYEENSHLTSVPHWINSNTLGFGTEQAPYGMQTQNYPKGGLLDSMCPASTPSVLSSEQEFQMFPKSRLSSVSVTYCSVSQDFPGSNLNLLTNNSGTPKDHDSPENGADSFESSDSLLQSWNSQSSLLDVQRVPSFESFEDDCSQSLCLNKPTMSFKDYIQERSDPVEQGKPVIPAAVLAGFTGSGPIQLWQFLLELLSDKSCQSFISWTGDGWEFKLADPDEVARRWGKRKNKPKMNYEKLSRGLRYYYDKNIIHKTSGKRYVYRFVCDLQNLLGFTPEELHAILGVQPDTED
The note with it: protein: recombinant; tags: N-terminal GST; dsDNA, one strand shown. A digest of the protocol:
as §1

The target in the next assay is T9, SPDEF (Homo sapiens, UniProt O95238 1-335).
T9 sequence: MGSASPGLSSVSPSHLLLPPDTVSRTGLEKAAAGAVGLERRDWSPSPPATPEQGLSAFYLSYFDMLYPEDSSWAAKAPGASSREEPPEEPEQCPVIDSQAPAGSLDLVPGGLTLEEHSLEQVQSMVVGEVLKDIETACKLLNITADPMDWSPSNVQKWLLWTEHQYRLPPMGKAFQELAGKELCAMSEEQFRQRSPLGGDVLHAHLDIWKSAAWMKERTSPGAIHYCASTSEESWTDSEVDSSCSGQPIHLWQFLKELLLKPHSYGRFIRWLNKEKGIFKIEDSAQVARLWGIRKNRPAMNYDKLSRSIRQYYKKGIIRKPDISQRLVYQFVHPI
The note with it: protein: recombinant; tags: N-terminal GST; dsDNA, one strand shown. A digest of the protocol:
as §1

The next assay has as its target T10, ETV7 (Homo sapiens, UniProt Q9Y603 1-341).
T10 sequence: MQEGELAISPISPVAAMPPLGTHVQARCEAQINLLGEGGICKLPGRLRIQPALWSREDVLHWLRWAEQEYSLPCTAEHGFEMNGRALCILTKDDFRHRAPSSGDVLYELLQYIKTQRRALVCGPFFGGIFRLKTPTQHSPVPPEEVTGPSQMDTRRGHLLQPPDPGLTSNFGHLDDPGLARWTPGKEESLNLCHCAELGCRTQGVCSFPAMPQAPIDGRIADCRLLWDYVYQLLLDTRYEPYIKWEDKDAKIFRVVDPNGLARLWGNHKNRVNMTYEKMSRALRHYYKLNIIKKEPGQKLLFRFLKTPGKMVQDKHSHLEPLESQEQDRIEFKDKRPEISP
Conditions: protein: recombinant; tags: N-terminal GST; dsDNA, one strand shown. The gist of the method: as §1

Another assay concerns the target T11, ELF5 (Homo sapiens, UniProt Q9UKW6-2 1-255).
T11 sequence: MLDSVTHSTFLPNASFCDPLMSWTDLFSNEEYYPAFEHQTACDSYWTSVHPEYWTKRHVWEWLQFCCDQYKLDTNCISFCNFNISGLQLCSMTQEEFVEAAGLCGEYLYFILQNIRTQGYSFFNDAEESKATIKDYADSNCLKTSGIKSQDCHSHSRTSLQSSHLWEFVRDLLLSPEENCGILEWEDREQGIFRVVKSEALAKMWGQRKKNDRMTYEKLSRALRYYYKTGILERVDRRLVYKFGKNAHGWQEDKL
The note with it: protein: recombinant; tags: N-terminal GST; dsDNA, one strand shown. The gist of the method:
as §1

The target of a further assay is T12, ETV3 (Homo sapiens, UniProt P41162-2 1-143).
T12 sequence: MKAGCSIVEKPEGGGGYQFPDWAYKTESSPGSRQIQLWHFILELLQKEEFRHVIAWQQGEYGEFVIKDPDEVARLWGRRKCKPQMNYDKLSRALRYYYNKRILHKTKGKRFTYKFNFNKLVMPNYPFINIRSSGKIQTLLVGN
The note with it: protein: recombinant; tags: N-terminal GST; dsDNA, one strand shown. A digest of the protocol:
as §1

The target of a further assay is ETV6 (Homo sapiens, UniProt P41212 1-452). The note with it: protein: recombinant; tags: N-terminal GST; dsDNA, one strand shown. The gist of the method:
as §1

ETV5, sequence (P41161 whole entry): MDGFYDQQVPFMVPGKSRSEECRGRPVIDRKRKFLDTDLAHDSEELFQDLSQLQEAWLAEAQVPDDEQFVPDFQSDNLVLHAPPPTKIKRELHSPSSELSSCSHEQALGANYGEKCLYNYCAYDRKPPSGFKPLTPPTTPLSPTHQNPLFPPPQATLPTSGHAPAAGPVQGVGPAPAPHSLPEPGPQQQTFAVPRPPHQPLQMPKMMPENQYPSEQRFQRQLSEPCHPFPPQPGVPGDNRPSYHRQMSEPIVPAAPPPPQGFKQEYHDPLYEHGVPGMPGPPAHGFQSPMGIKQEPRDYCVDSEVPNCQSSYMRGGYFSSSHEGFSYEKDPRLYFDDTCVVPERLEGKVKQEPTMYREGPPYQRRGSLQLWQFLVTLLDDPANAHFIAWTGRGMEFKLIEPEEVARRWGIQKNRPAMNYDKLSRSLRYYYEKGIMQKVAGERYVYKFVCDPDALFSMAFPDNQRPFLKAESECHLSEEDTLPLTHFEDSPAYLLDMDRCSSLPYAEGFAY
HSF1, sequence (Q00613 whole entry): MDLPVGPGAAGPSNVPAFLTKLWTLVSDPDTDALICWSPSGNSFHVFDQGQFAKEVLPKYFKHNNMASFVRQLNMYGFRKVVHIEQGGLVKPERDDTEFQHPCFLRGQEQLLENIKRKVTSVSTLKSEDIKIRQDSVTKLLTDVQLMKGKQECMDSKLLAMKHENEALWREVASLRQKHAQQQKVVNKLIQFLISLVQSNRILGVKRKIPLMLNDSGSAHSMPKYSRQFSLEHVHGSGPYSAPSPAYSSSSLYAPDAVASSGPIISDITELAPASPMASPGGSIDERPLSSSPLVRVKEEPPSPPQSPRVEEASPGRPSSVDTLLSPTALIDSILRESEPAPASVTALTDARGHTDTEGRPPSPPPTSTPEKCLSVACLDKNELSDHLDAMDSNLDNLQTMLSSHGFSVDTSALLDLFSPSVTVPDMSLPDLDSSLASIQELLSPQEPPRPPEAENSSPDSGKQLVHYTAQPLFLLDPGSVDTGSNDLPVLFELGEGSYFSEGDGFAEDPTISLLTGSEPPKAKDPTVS
ETV6, sequence (P41212 whole entry): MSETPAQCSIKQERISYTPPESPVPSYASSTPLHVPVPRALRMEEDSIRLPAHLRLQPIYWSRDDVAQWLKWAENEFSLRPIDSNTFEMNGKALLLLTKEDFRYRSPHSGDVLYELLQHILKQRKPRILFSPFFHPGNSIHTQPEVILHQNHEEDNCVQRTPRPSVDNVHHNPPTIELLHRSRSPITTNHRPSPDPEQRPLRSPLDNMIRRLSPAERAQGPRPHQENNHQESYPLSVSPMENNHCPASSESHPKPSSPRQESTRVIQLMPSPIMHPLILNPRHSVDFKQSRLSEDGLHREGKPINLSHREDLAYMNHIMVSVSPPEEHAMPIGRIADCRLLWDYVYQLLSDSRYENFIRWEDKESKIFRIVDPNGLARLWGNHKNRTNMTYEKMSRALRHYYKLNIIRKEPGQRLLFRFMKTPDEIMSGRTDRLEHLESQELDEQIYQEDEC
ELF4, sequence (Q99607 whole entry): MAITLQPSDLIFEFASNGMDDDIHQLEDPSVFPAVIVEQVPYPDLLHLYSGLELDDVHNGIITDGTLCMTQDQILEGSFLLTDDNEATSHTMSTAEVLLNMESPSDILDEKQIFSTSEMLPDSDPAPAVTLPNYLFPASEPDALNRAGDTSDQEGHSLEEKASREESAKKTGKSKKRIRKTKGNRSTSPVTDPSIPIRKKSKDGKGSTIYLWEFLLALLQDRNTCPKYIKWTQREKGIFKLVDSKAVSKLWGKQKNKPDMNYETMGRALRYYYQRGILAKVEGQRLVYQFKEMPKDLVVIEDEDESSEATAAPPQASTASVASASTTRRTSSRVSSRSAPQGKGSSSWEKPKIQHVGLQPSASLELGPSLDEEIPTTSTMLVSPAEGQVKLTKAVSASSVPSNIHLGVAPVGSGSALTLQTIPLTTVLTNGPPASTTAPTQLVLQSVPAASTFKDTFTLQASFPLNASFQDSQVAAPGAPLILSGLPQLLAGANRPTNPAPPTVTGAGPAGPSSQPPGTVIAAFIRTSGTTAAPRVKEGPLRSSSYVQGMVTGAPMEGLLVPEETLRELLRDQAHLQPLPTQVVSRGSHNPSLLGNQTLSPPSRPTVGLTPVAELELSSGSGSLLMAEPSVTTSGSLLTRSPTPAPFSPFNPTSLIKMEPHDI
CRX, sequence (O43186 whole entry): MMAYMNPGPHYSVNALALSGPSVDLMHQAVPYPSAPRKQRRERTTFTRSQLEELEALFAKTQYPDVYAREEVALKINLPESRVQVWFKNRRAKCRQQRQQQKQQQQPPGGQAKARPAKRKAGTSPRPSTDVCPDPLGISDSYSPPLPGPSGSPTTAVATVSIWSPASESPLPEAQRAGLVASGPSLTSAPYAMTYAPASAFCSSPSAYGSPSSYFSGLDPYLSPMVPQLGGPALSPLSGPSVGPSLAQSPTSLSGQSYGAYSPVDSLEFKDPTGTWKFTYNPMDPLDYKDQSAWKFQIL
ETV1, sequence (P50549 whole entry): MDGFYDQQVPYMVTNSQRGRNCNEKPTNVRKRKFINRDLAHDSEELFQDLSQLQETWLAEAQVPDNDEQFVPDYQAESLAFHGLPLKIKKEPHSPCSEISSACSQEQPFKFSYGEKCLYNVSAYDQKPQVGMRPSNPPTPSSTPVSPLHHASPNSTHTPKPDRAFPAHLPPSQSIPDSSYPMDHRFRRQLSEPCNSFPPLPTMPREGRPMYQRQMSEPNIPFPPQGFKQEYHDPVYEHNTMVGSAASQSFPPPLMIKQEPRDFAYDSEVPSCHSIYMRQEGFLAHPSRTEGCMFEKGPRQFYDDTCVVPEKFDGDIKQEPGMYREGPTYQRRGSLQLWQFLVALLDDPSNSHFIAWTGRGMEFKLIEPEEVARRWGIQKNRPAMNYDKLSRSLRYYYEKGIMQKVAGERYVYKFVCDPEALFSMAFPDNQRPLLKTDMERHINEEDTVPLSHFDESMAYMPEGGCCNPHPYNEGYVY

For CTTAGC, the binding signal is 1.12 fold enrichment (6-mer frequency, TF over GST control) with FEV; 1.18 fold enrichment (6-mer frequency, TF over GST control) in the assay with ETV5; 1.47 fold enrichment (6-mer frequency, TF over GST control) with HSF1; 1.35 fold enrichment (6-mer frequency, TF over GST control) with SPIC; 1.28 fold enrichment (6-mer frequency, TF over GST control) in the assay with ELF4; 1.21 fold enrichment (6-mer frequency, TF over GST control) in the assay with ELK4. Further, the binding signal with ETV2 was 1.3 fold enrichment (6-mer frequency, TF over GST control); with ELF3, 1.07 fold enrichment (6-mer frequency, TF over GST control); with CRX, 2.17 fold enrichment (6-mer frequency, TF over GST control); with ETV1, 1.24 fold enrichment (6-mer frequency, TF over GST control); with ERF it was 1.25 fold enrichment (6-mer frequency, TF over GST control); with ETV3L, 1.23 fold enrichment (6-mer frequency, TF over GST control). For the same sequence, the binding signal is 1.18 fold enrichment (6-mer frequency, TF over GST control) in the assay with ETS2; 1.15 fold enrichment (6-mer frequency, TF over GST control) in the assay with SPDEF; 1.16 fold enrichment (6-mer frequency, TF over GST control) in the assay with ETV7; 1.16 fold enrichment (6-mer frequency, TF over GST control) with ELF5; 1.22 fold enrichment (6-mer frequency, TF over GST control) with ETV3; 1.2 fold enrichment (6-mer frequency, TF over GST control) with ETV6.

The record behind these values is publication PMC7862700, “An all-to-all approach to the identification of sequence-specific readers for epigenetic DNA modifications on cytosine”.
